Broadly, the AC50 is the midpoint of the concentration-response curve, whichever way the signal moves.

Results filed as inconclusive are left out. The source made the active and inactive calls. The limit is not given here; nearly all actives have AC50 up to about 26 µM.

The values that follow come from PubChem BioAssay.

The assay can be described thus: viability loss in pontine glioma line – cell-based, SU-DIPG-XXV, MIPE5.0, CellTiter-Glo, qHTS, dose response (AID 1347065).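 Also: cells exposed to compound for 48 hours before ATP readout.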 The note with it: CellTiter-Glo ATP luminescence.
As for `CC[C@@]1([C@@H]2O[C@@H]([C@H]3O[C@@](O)(CO)[C@H](C)C[C@@H]3C)C[C@@H]2C)CC[C@H]([C@]2(C)CC[C@]3(C[C@H](O)[C@@H](C)[C@@H]([C@@H](C)[C@@H](OC)[C@H](C)C(=O)O)O3)O2)O1`, the AC50 was 0.456 µM (active).
Still for that read-out and setting: the result for `CC(=O)O/N=C1/C(c2c(O)[nH]c3cc(Br)ccc23)=Nc2ccccc21` reads 7.42 µM (active).
`Cc1ccc(F)c(NC(=O)Nc2ccc(-c3cccc4[nH]nc(N)c34)cc2)c1`: the AC50 is 8.33 µM (active).
Same read-out and setting: next, `Clc1ccc(COC(Cn2ccnc2)c2ccc(Cl)cc2Cl)c(Cl)c1` (centres undefined): 23.5 µM (active); `Cc1ncc(-c2ccnc(Nc3ccc(S(C)(=O)=O)cc3)n2)n1C(C)C`: 4.68 µM (active).
Same read-out and setting: next, `CC(N[C@H]1CCCC[C@@H]1NC(=O)c1ccc(Cl)cc1)c1cccc2ccccc12` (some centres undefined): 8.33 µM (active).
For `C/C(O)=C(\C#N)C(=O)Nc1ccc(C(F)(F)F)cc1`, the compound was classed as inactive.
Take `CN1N=C(N)c2cn([C@@H]3O[C@H](COP(=O)(O)O)[C@@H](O)[C@H]3O)c3ncnc1c23`: the AC50 is 0.105 µM (active).
The same measure, in the same setting: next, `CNC(=O)c1cccc(-c2ccc3c(N4CCOC[C@@H]4C)nc(N4CCOC[C@@H]4C)nc3n2)c1`: 0.372 µM (active); `COc1ccc(-c2ccc3c(N4CCOCC4)nc(N4C[C@@H](C)O[C@@H](C)C4)nc3n2)cc1CO`: 1.05 µM (active); `CCOc1cc2ncc(C#N)c(Nc3ccc(OCc4ccccn4)c(Cl)c3)c2cc1NC(=O)/C=C/CN(C)C`: 0.934 µM (active).
Same read-out and setting: the result for `N#CCNC(=O)c1ccc(-c2ccnc(Nc3ccc(N4CCOCC4)cc3)n2)cc1` reads 16.6 µM (active).
As to `COC(=O)c1ccc2c(C(=Nc3ccc(N(C)C(=O)CN4CCN(C)CC4)cc3)c3ccccc3)c(O)[nH]c2c1`, the AC50 was 1.66 µM (active).
On the same count and under the same terms, the result for `COc1cc2nccc(Oc3ccc(NC(=O)Nc4cc(C)on4)c(Cl)c3)c2cc1OC` reads 5.9 µM (active).
